According to PubChem BioAssay (EPA / NIEHS):
Records with an inconclusive call do not appear. The source made the active and inactive calls. Rule for the calls, unless noted: active = hit-call score of the fitted dose curve at least 0.9, where 1 is the maximum; inactive = score below 0.9.

What was measured:
[1] = CCTE_Shafer_MEA_dev_network_spike_number: CCTE's Neural Network Formation Assay for Number of Network Spikes, Shafer Lab (AID 2284048);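 note: synchronized bursts across electrodes counted on days 5 7 9 12 and integrated as AUC; fit as a loss of signal meaning fewer network spikes than DMSO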
In short: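 Extracellular recordings from 16-electrode wells track network formation in rat cortical cultures under continuous treatment from plating. The endpoint is network spike number, expressed as AUC across DIV 5–12 relative to DMSO vehicle.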

[2] = CCTE_Shafer_MEA_dev_network_spike_peak: CCTE's Neural Network Formation Assay for Mean Number of Electrodes in Network Spike, Shafer Lab (AID 2284049);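 note: fitted for loss of signal meaning fewer electrodes in network spikes than DMSO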
In short: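 Continuous 12-day exposure of rat cortical cultures, starting at plating, on MEA plates. Endpoint: electrodes participating in network-spike peaks, AUC across DIV 5–12, DMSO as negative control.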

[3] = CCTE_Shafer_MEA_dev_spike_duration_mean: CCTE's Neural Network Formation Assay for Mean Spike Duration, Shafer Lab (AID 2284051);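 note: mean network spike duration pooled as area under curve over DIV 5 to 12 recordings; potency for a decrease in mean network spike duration versus DMSO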
In short: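 Readout is the average length of network spikes, clustered firing across electrodes, summed over DIV 5, 7, 9 and 12 as area under the curve. Neurons from rat cortex developed networks on MEA plates under continuous 12-day exposure.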

[4] = CCTE_Shafer_MEA_dev_network_spike_duration_std: CCTE's Neural Network Formation Assay for Standard Deviation of Network Spike Duration, Shafer Lab (AID 2284052);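 note: area under curve of spike duration SD across recording days 5 to 12; hits are decreases in network spike duration SD versus DMSO vehicle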
In short: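 Read-out is the trapezoidal area-under-the-curve across recordings made on days 5, 7, 9 and 12, fitted in the negative direction against DMSO baseline. Neurons were primary rat cortical cells treated from day 0, with treatment renewed at each feed.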

[5] = CCTE_Shafer_MEA_dev_per_network_spike_spike_number_mean: CCTE's Neural Network Formation Assay for Mean Number of Spikes in a Network Spike, Shafer Lab (AID 2284053);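 note: fitted as decrease in spikes per network spike relative to DMSO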
In short: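 Continuous twelve-day exposure of developing rat cortical networks grown over 16 microelectrodes per well; spontaneous firing is captured at four time points, and the per-network-spike spike number is integrated over development by trapezoidal AUC.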

[6] = UKN5_HCS_SBAD2_cell_viability: Viability Assessment in the University of Konstanz (UKN) Leist Lab Neurite Outgrowth Assay in human iPSC-derived immature Dorsal Root Ganglia Neurons (UKN5) (AID 2284056)
In short: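 iPSC-derived immature peripheral neurons (SBAD2) seeded on Matrigel with CHIR99021, SU5402 and DAPT, dosed 1 h later for 24 h. Viability from Hoechst H-33342 and calcein-AM live staining, high-content imaging; bidirectional fit versus DMSO.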

[7] = CCTE_Shafer_MEA_dev_LDH: CCTE's Lactate Dehydrogenase Assay for Cytotoxicity in the Neural Network Formation Assay, Shafer Lab (AID 2284068; active = hit-call score of the fitted dose curve at least 0.9, where 1 is the maximum;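 note: exposure for twelve days from plating with re-dosing on DIV 5 and 9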)
In short: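 Cytotoxicity companion to network-formation recordings: rat cortical neurons received compound over 12 days of development, re-dosed at DIV 5 and 9 feeds. Viability was inferred from LDH enzyme activity relative to DMSO.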

[8] = CCTE_Shafer_MEA_acute_AB: CCTE's Alamar Blue Assay for Cytotoxicity in the Neural Acute Assay, Shafer Lab (AID 2284069; active = hit-call score of the fitted dose curve at least 0.9, where 1 is the maximum;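 note: active compounds lower the viability signal compared with DMSO wells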)
In short: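 Metabolic activity in chemically exposed rat cortical neurons (MEA cultures, day 13/15 post-plating) measured via CellTiter Blue resazurin reduction, 544/590 nm fluorescence; fitted relative to DMSO, with signal loss indicating reduced viability.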

[9] = UKN5_HCS_SBAD2_neurite_outgrowth: University of Konstanz (UKN) Leist Lab Neurite Outgrowth Assay in human iPSC-derived immature Dorsal Root Ganglia Neurons (UKN5) (AID 2284070); conditions: actives raise or lower the signal
In short: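 Neurite area from calcein-AM high-content images after 24 h exposure (staining included), with H-33342 for viability, fitted both directions against DMSO. Cells: thawed immature SBAD2 peripheral neurons, 100.000 cells/cm2, with CHIR99021, SU5402, DAPT; dosing 1 h after seeding.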

[10] = CCTE_Shafer_MEA_dev_AB: CCTE's Alamar Blue Assay for Cytotoxicity in the Neural Network Formation Assay, Shafer Lab (AID 2284083; active = hit-call score of the fitted dose curve at least 0.9, where 1 is the maximum;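 note: twelve days of exposure from plating with re-dosing on DIV 5 and 9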)
In short: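 Fluorescent resazurin reduction serves as the viability read-out, with DMSO as negative control and baseline. Cells were primary rat cortical neurons grown on MEA plates and dosed from day 0 to day 12, treatment renewed on DIV 5 and 9.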

[11] = CCTE_Shafer_MEA_acute_LDH: CCTE's Lactate Dehydrogenase Assay for Cytotoxicity in the Neural Acute Assay, Shafer Lab (AID 2284086; active = hit-call score of the fitted dose curve at least 0.9, where 1 is the maximum;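 note: active means LDH release rises above DMSO vehicle level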)
In short: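 LDH released during 40 min compound exposure of primary rat cortical cultures, quantified by absorbance at 490 nm in collected medium. Fitting direction positive versus DMSO vehicle.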

[12] = CCTE_Shafer_MEA_dev_mutual_information_norm: CCTE's Neural Network Formation Assay for Mutual Information Normalization, Shafer Lab (AID 2284091);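 note: mutual information between electrodes summarised as area under curve across four recording days; potency is for a decrease in mutual information relative to DMSO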
In short: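 Exposure of primary rat cortical neurons began at plating and ran to DIV 12, with full media and treatment renewal after DIV 5 and 9 recordings. Mutual information AUC (DIV 5–12) was analysed for loss versus DMSO.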

[13] = CCTE_Shafer_MEA_dev_correlation_coefficient_mean: CCTE's Neural Network Formation Assay for Mean Correlation Coefficient, Shafer Lab (AID 2284093);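 note: well mean pairwise spike train correlation integrated as AUC over recording days 5 to 12; potency fitted for loss of correlation relative to DMSO vehicle wells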
In short: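 Read-out: well-mean correlation coefficient of spike trains between electrode pairs, collapsed over four recording days as trapezoidal area-under-the-curve. Developing rat cortical neuron networks grown on MEAs received test chemical continuously from plating.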

[14] = UKN2_HCS_IMR90_neural_migration: University of Konstanz (UKN) Leist Lab Neural Crest Cell Migration Assay in human induced IMR90 Pluripotent Stem Cells (UKN2) (AID 2284204); conditions: actives raise or lower the signal
In short: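 Using a 96-well stopper format with PLO/laminin/fibronectin coating, neural crest cells from iPSC migrate in cytokine-supplemented N2-S medium; after 24 h, chemicals are applied for a further 24 h, then cells are imaged after dye staining.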

[15] = UKN4_HCS_LUHMES_neurite_outgrowth: University of Konstanz (UKN) Leist Lab Neurite Outgrowth Assay in human LUHMES cells (UKN4) (AID 2284206); conditions: actives raise or lower the signal
In short: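 After 24 h compound treatment beginning shortly after replating of 2-day-differentiated LUHMES cells, calcein-AM and H-33342 live staining allowed high-content imaging of neurite area and viability. Fitted bidirectionally against DMSO.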

[16] = IUF_NPC1b_proliferation_BrdU_72hr: Leibniz Research Institute for Environmental Medicine (IUF) 72-hour Neural Progenitor Cell Bromodeoxyuridine (BrdU) Proliferation Assay (NPC1b) (AID 2284207)
In short: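 Neural progenitor spheres of human fetal origin are treated for three days; BrdU added for the last 16 h is quantified by luminescence ELISA, with DMSO as baseline and EGF/FGF omission as positive control.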

[17] = IUF_NPC1a_proliferation_area_72hr: Leibniz Research Institute for Environmental Medicine (IUF) 72-hour Neural Progenitor Cell Proliferation Area Assay (NPC1a) (AID 2284208)
In short: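 Proliferation is scored as sphere area gain in primary human fetal neural progenitors treated for 72 h in EGF/FGF-containing medium. Viability, LDH and BrdU readouts come from the same wells.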

[18] = IUF_NPC1_viability_72hr: Viability Assessment at 72 hours in the Leibniz Research Institute for Environmental Medicine (IUF) Neural Progenitor Cell Proliferation Assay (NPC1) (AID 2284209)
In short: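 Viability was measured by resazurin-to-resorufin fluorescence (alamar blue) after 72 h of continuous exposure without compound renewal. Each well held one hNPC sphere (gestational week 16-19 fetal cortex, 0.25-0.35 mm) cultured in EGF/FGF proliferation medium at 37C and pH 7.2-7.6.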

[19] = CCTE_Mundy_HCI_Cortical_Synap_Neur_Matur_NeuriteSpotCountPerNeuriteLength: CCTE's Synaptogenesis and Neurite Maturation Assay in rat cortical cells for Neurite Spot Count per Neurite Length, Mundy Lab (AID 2284210)
In short: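 Neurite-associated synapse density (synaptophysin puncta per unit neurite length) is measured by fluorescence high-content imaging in rat cortical cultures treated from DIV 7 and fixed at DIV 12, with DMSO as negative control.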

[20] = CCTE_Mundy_HCI_Cortical_Synap_Neur_Matur_BPCount: CCTE's Synaptogenesis and Neurite Maturation Assay in rat cortical cells for Branch Point Count, Mundy Lab (AID 2284211)
In short: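 HCI read-out of branch points from MAP2/synaptophysin/Hoechst immunofluorescence; rat cortical cultures, AraC DIV 5, dosing DIV 7, fixed DIV 12; fit in positive direction vs DMSO baseline.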

[21] = CCTE_Mundy_HCI_Cortical_NOG_NeuriteCount: CCTE's Neurite Outgrowth Assay in rat cortical cells for Neurite Count, Mundy Lab (AID 2284212);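 note: cells fixed about two days after chemical exposure began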
In short: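 Rat cortical primary cells; compound added 2 h post-plating, 1/10 dilution of working solution. Anti-betaIII-tubulin/AF488 ICC; ArrayScan neurite count vs DMSO.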

[22] = CCTE_Mundy_HCI_Cortical_NOG_NeuriteLength: CCTE's Neurite Outgrowth Assay in rat cortical cells for Neurite Length, Mundy Lab (AID 2284213);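 note: neurites imaged about 48 to 50 h after chemical exposure began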
In short: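 First, rat primary cortical cells were plated and, 2 h later, given test chemical as a 1/10 dilution. Finally, βIII-tubulin immunostaining enabled automated imaging of neurite length.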

[23] = CCTE_Mundy_HCI_Cortical_Synap_Neur_Matur_NeuriteLength: CCTE's Synaptogenesis and Neurite Maturation Assay in rat cortical cells for Neurite Length, Mundy Lab (AID 2284214)
In short: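 Neurite length quantified by automated high-content imaging of MAP2, synaptophysin and Hoechst staining. Rat cortical cells received chemical from DIV 7 to DIV 12 […], glial growth arrested by AraC at DIV 5; DMSO baseline.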

## [Cd+2].[Cl-].[Cl-]
[1]
  AC50: 299 nM (active)
[2]
  AC50: 208 nM (active)
[3]
  AC50: 119 nM (active)
[4]
  AC50: 23.9 nM (active)
[5]
  AC50: 260 nM (active)
[6]
  AC50: 50000 nM (active)
[7]
  AC50: 1510 nM (active)
[8]
  outcome: inactive
[9]
  AC50: 50000 nM (active)
[10]
  AC50: 1210 nM (active)
[11]
  outcome: inactive
[12]
  AC50: 178 nM (active)
[13]
  AC50: 609 nM (active)
[14]
  AC50: 880 nM (active)
[15]
  AC50: 6250 nM (active)
[16]
  AC50: 6450 nM (active)
[17]
  outcome: inactive
[18]
  outcome: inactive
[19]
  outcome: inactive
[20]
  AC50: 1380 nM (active)
[21]
  AC50: 13100 nM (active)
[22]
  AC50: 12400 nM (active)
[23]
  AC50: 1460 nM (active)
